# Shown are actives, neighbours in structure and some others; about 5.3% of the full set was active somewhere.
# ALOX12 inhib: blocks human 12-lipoxygenase activity; P18054; purified 12-hLO, xylenol orange hydroperoxide absorbance; Potency, µM (highest dose often 57.1 µM), actives largely listed as inhibitors; 150,000 tested, 0.12% active; AID 1452; also: nearly all actives have a fitted effect of over 55% in size
#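 Purified human 12hLO (150 nM), preincubated 15 min with compound, then 40 uM arachidonic acid for 30 min, room temperature, Hepes pH 7.0 with 0.01% Triton X-100. Hydroperoxide detected by ferrous iron/xylenol orange; 573/405 nm absorbance ratio gives reaction progress.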
# PNC assembly inh: inhibitors of perinucleolar compartment assembly. PC3M PTB-GFP, PNC prevalence imaging, 16 h; stronger effect = lower value. activity change (PNC), negative = inhibition, % at 10 µM. 140,000 tested, 3.1% active. AID 2417;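 active = readout at or below -70, meaning at least 70% loss of cells showing the perinucleolar compartment, a nuclear body marking cancer cells; inconclusive = readout between -30 and a set limit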
#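 Read-out is percentage of cells bearing a perinucleolar compartment, from automated 20x imaging of fixed, Hoechst-stained PC3M PTB-GFP cells. Cells were seeded 4 h, then exposed 16 h to compound (23 nl of library stock) in duplicate plates.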
# HPGD inh: HPGD (human) dehydrogenase inhibition | P15428 | purified HPGD, NADH fluorescence kinetic, PGE2 substrate | Potency, µM, usual class: inhibitors | 150,000 tested, 4.3% active; active = well fitted inhibition curve with a large enough effect, not every such curve was filed as active; inconclusive = small, poorly fitted or top-dose-only effect, or another doubt; inactive = no such curve, though single readings can be large or run the other way
# Target sequence (P15428 whole entry, looked up): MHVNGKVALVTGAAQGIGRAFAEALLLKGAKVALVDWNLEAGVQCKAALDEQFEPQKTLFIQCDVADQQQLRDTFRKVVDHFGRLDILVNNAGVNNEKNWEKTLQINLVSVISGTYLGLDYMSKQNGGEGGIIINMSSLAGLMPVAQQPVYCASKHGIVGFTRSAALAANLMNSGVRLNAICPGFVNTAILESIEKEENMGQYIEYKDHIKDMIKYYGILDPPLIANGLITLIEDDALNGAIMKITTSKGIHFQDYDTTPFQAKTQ
#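 20 nM HPGD preincubated 15 min at room temperature with compound in 50 mM Tris-HCl pH 8, 0.01% Tween 20. Started with 1 mM NAD+ and 30 uM prostaglandin E2; NADH fluorescence (360/450 nm) read 5 times over 30-s intervals, last minus first.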
# IMPase inh: cell-permeable inhibitors of inositol monophosphatase (IMPase) | P97697 | CHO-M1 cells, IP1 accumulation, HTRF TR-FRET ratio | inhibition (IP1 accumulation), % at 46.1 µM | 120,000 tested, under 10 active; active = well fitted curve in the direction sought with a large enough effect in the signal ratio, not every such curve was filed as active; inconclusive = small, poorly fitted or top-dose-only effect, or a change in a side signal; inactive = no such curve, though single readings can be large or run the other way; the % refers to the signal ratio;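 also: cells stimulated with carbachol in lithium chloride buffer; higher means more IMPase inhibition seen as more IP1 and lower FRET ratio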
# Target sequence (P97697 whole entry, looked up): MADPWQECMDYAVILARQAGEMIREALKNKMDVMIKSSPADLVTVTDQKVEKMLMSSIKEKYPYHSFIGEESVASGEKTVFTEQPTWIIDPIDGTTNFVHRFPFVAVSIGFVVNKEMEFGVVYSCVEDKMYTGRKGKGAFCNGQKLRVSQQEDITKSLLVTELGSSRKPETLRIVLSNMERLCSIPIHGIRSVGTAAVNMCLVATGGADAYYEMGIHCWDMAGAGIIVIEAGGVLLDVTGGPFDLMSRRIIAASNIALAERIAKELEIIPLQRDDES
#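 Cellular IMPase inhibition is scored as a rise in cytosolic IP1, detected by competitive TR-FRET between d2-labelled IP1 and a europium anti-IP1 antibody. M1-expressing CHO cells were stimulated with carbachol for 30 min at 37C, with lithium (50 mM LiCl) present in the buffer.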
# IMPase Li inh: IMPase inhibition in cells with lithium potentiation. CHO-M1 cells, IP1 TR-FRET (IP-One), carbachol + lithium. Potency, µM (series often up to 59.4 µM), usual class: inhibitors. 210,000 tested, 0.35% active;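 also: IP1 builds up when IMPase is blocked and the TR-FRET signal falls; nearly all actives have a fitted effect of over 50% in size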
#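 Test compounds were applied to CHO-M1 cells previously cultured for 16–30 h at 2000 per well. A small lithium amount accompanied them; after 30 min at 37C, IP1 was quantified by TR-FRET.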
# 15-hLO-2 inh: blocks human 15-lipoxygenase 2 activity | O15296 | 110,000 tested, 0.56% active | purified 15hLO-2, xylenol orange hydroperoxide absorbance | Potency, µM (doses to about 57.1 µM), most hits filed as inhibitors | AID 881; also: nearly all actives have a fitted effect of over 60% in size
#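 Purified human 15hLO-2 (50 nM final) preincubated with compounds 15 min at room temperature in 25 mM Hepes pH 7.5, 0.01% Triton X-100, then 45 uM arachidonic acid added for 90 min; hydroperoxide detected via ferrous/xylenol orange, 573/405 nm absorbance ratio.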
# Numbers stand for hits; – = inactive; ? = inconclusive; · = not tested or not shown; [ ] = another dose, or the depositor's remark. Unless noted, calls follow the shape of the dose curve; as a rule, active = well fitted curve in the direction sought with a large enough effect; inconclusive = small, poorly fitted or top-dose-only effect, or another doubt; inactive = no such curve, though single readings can be large; an effect the other way counts as inactive or inconclusive.
SMILES,ALOX12 inhib,PNC assembly inh,HPGD inh,IMPase inh,IMPase Li inh,15-hLO-2 inh
Cc1nnc(N2C(=O)c3cccc4cccc(c34)C2=O)s1,–,-111.1,?,–,–,–
Cc1ccc(C(=O)C2=C(O)C(=O)N(c3ncccn3)C2c2ccc(Cl)cc2)o1 (stereo not drawn),–,–,–,?,13µM,·
Cc1cccc(C)c1-n1c(C)nn(CC#N)c1=O,·,·,·,·,–,·
O=C(Nc1ccccc1C(=O)N/N=C/c1ccco1)c1ccc(F)cc1,–,-86.3,–,·,–,·
CCOC(=O)CC(=O)CSc1nc2sc(C)cc2c(=O)n1Cc1ccco1,–,–,28µM,–,–,–
COc1cccc(N2CCN(C(=O)CCNS(=O)(=O)c3ccc4c(c3)c(=O)n(C)c(=O)n4C)CC2)c1,·,·,·,·,–,·
CN(C)S(=O)(=O)N1CCN(C(=O)c2cccs2)CC1,–,?,–,–,–,–
C[Si](C)(C)Cl,–,·,–,·,–,–
CCCc1cc(=O)[nH]c(SCC(=O)N(C)CC(=O)Nc2ccc(C)cc2)n1,–,-115,–,–,–,–
Cc1ccc(NC(=O)CN2C(=O)S/C(=C/c3ccc(-c4cc(C(=O)O)ccc4C)o3)C2=O)cc1C,–,–,31.6µM,–,–,20µM
O=C(O)c1c(Cl)c(Cl)c(Cl)c(Cl)c1-c1c2cc(I)c(=O)c(I)c-2oc2c(I)c(O)c(I)cc12,?,·,31.6µM,·,?,7.94µM
CCOC(=O)c1cc(-c2ccccc2)sc1N,–,–,11µM,·,–,·
O=C(CSc1nc(C2CC2)nc2sc3c(c12)CCCC3)NCc1ccco1,–,–,–,–,–,–
Cc1nc2sc3c(c2c(=O)o1)CC(C)(C)OC3,–,?,–,–,–,–
Cc1cccc(C(=O)Nc2scc(CC(C)C)c2C(=O)O)c1,–,-98.3,15.8µM,·,–,·
C=C(C(=O)O)[C@@H]1CC[C@@]2(C)CCC[C@](C)(O)[C@@H]2C1,·,·,–,·,–,·
COc1ccc(C2C(C#N)=C(N)SC(N)=C2C#N)cc1OC,–,?,16µM,–,–,?
Cc1cc(C(=O)CSc2nnnn2C)c(C)n1-c1ccc2c(c1)OCCO2,–,–,25µM,–,–,–
COc1cc(C(=O)NC(=S)Nc2ccc(NC(=O)c3ccco3)cc2)cc(OC)c1OC,–,–,–,·,–,·
Cc1ccccc1OCc1nc(-c2ccc(NC(=O)c3ccco3)cc2)no1,–,-100,?,–,–,·
Cc1ccc(OCCCn2c(-c3ccc(Cl)cc3)nc3ccccc3c2=O)c(C)c1,·,·,·,–,·,·
O=C(CC(c1ccccc1)c1ccco1)N1CCOCC1 (stereo not drawn),–,–,18µM,–,–,·
CC(=O)Nc1ccc(S(=O)(=O)NCCSCc2ccc(Cl)cc2Cl)cc1,–,–,–,–,–,–
Cc1cccc(C2(c3cccc(C)c3)CC2C(=O)Nc2ccc([N+](=O)[O-])cc2O)c1 (stereo not drawn),–,–,18µM,·,–,·
CCN(CC)CCCC(C)n1c(-c2ccccc2)nc2c(NCCOC)nc(C)nc21 (stereo not drawn),–,·,?,·,–,–
SMILES,ALOX12 inhib,PNC assembly inh,HPGD inh,IMPase inh,IMPase Li inh,15-hLO-2 inh
Cc1ccc(OS(=O)(=O)c2ccccc2)c(/C=N/N=C2\NC(=O)C(C)S2)c1 (stereo not drawn),–,-82,–,–,–,·
O=C(O)CCC(=O)N1CCc2cc(S(=O)(=O)NCc3cccs3)ccc21,–,–,25µM,–,–,–
COc1cccc(S(=O)(=O)NCc2ccc(C(=O)NCC3CCCO3)cc2)c1 (stereo not drawn),–,–,15.8µM,–,–,–[2.29 µM]
COc1ccc(-n2c(C)nc3cc(C(=O)NCCN4CCOCC4)ccc32)cc1,–,?,–,–,–,–
O=C(O)/C=C\c1cnc[nH]1,–,·,·,–,·,–
CCCNC(=O)c1ccc(CNc2c(N3CCC(C(=O)OCC)CC3)c(=O)c2=O)cc1,–,–,4.47µM,–,–,–
CC1CCN(C(=O)C2CCN(S(=O)(=O)c3cccc4nonc34)CC2)CC1,–,–,16µM,–,–,–
O=C(CC1CCCC1)Nc1ccc2c(c1)CCC2,–,–,14.1µM,–,–,–
O=C(Cn1cc(S(=O)(=O)N2CCN(c3ccccc3F)CC2)c2ccccc2c1=O)Nc1cccc(C(F)(F)F)c1,·,·,·,–,·,·
CN(C(=O)COC(=O)CNC(=O)C12CC3CC(CC(C3)C1)C2)C1CCS(=O)(=O)C1 (stereo not drawn),–,-121,–,·,–,·
Cc1ccc(CN2CCN(/N=C/c3ccc(C)s3)CC2)cc1,–,–,–,·,–,·
Nc1nnn(Cc2ccccc2)n1,–,-100.0,–,–,–,·
O=C1C2C3C=CC(CC3)C2C(=O)N1/N=C/c1ccc(O)cc1 (stereo not drawn),–,–,28µM,–,–,–
Cc1onc(-c2c(F)cccc2Cl)c1C(=O)OCn1nnc2ccccc2c1=O,–,–,12.6µM,–,–,·
O=C(N/N=C/C=C/c1ccccc1)c1n[nH]c2c1CCC2,–,-98.2,–,–,–,–
COc1ccccc1-c1nccc(Nc2ccc(F)cc2)n1,·,·,·,·,–,–
Cc1c(C(=O)Nc2ccc(OCc3ccccc3)cc2)cccc1[N+](=O)[O-],–,–,–,–,–,–
CC(C)CNS(=O)(=O)c1ccc(OCC(=O)Nc2ccc(F)cc2F)cc1,–,-83,–,–,–,·
CCN(C(=O)COC(=O)c1ccc(S(=O)(=O)N2CCCc3ccccc32)cc1)C1CCS(=O)(=O)C1 (stereo not drawn),·,·,·,·,–,·
CCn1nc(C(=O)Nc2nc3ccccc3[nH]2)c2ccccc2c1=O,–,-89,–,·,–,·
O=C(NCCCCc1ccccc1)C12CN(Cc3ccccc3)CC1C(c1ccc([N+](=O)[O-])cc1)=NO2 (stereo not drawn),–,–,–,–,–,–
CCOC(=O)COc1ccc(Br)cc1/C=C\c1[nH]c(=O)[nH]c(=O)c1[N+](=O)[O-],–,–,16µM,·,–,·
N#Cc1ccc(CSc2nnc(-c3c[nH]c4ccccc34)n2-c2ccccc2)cc1,·,·,·,·,–,·
Cc1ccc(S(=O)(=O)N2CCC(=O)N(CCOCc3cccc(C(F)(F)F)c3)CC2)cc1,–,-81,–,·,–,·
Cc1ccc(Sc2ccc(C(=O)N(C)C)cc2[N+](=O)[O-])cc1,·,·,·,·,–,·
SMILES,ALOX12 inhib,PNC assembly inh,HPGD inh,IMPase inh,IMPase Li inh,15-hLO-2 inh
OCCSCc1ccccc1,–[11.4 µM],·,–,·,–,–[11.4 µM]
CC(=O)N1CCC2(CC1)CN(C(=O)Nc1cccc(C#N)c1)C2,–,·,–,·,–,–
CCN1/C(=C\c2ccc3cc(C)ccc3[n+]2CC)Sc2cc(C)c(C)cc21,·,·,·,·,–,·
CS(=O)(=O)NCCC1=CCCCC1,–,–,–,–,–,–
Cc1c(Cl)cccc1Nc1ccccc1C(=O)O,–,·,14.1µM,–,–,–
CNc1ccccc(-c2ccc3cc4c(cc3n2)OCO4)c1=O,–,-109,–,·,–,·
O=C(Cc1cccs1)NCc1ccccc1,–,–,20µM,–,–,–
Cc1ccc(Nc2nc3ccccc3c3nncn23)cc1C,·,·,·,–,·,·
N#C/C(=C\c1ccc(OCC(N)=O)cc1)c1ccccc1,–,–,?,·,–,·
O=c1oc2ccccc2c(NCc2ccccc2F)c1[N+](=O)[O-],–,–,16µM,–,–,·

# Compound activity from PubChem BioAssay.
